Among all 360,000 compounds or so, about 950 (0.26%) were called active. Only a selection was taken, and actives are over-represented in it overall. Unmarked numbers belong to inactive results. Cut-off read from the data, not from the text of the source: active = inhibition above about 11%; inactive = the rest.

The experiment in a line: reduced absorbance of E. coli cultures with phage – HTS, RecBCD inhibitor project, primary screen (AID 651602). To be noted: growth absorbance, at 11.9 µM, hits give high values.
For `Cc1cccc(-n2c(C)nc3cc(C(=O)N4CCC5(CC4)OCCO5)ccc32)c1`, the inhibition is 4.97%. For the compound `COC(=O)C1=C(c2ccc(OCc3ccccc3)cc2)C[C@@H]2CC[C@H]1N2C(=O)NCc1cccc(F)c1`, the inhibition is 4.61%. `O=c1[nH]c(=O)n(-c2ccccc2)c(O)c1C=NC12CN3CN(CN(C3)C1)C2`: the inhibition is 1.36%. For `CCc1nnc(NS(=O)(=O)c2ccc(N=Cc3c(O)n(-c4ccccc4)c(=O)[nH]c3=O)cc2)s1`, the inhibition was 11.9% (active). With `COc1ccc(N=Cc2c(O)n(C)c(=O)[nH]c2=O)cc1`, the inhibition is 0.79%. For `Cc1ccc(-n2c(-c3ccc([N+](=O)[O-])cc3)nc3ccccc3c2=O)cc1`, the inhibition was 0.89%. The same measure for `CCC1(C)CC(CCNCc2ccc(N(C)C)cc2)(c2ccc(F)cc2)CCO1` (stereo not given): 4.38%. To `N#CC1=C(N)Oc2c(c(=O)oc3ccccc23)C1c1ccccc1OC(=O)c1cccs1` (stereo not given) belongs 5.44%; to `O=[N+]([O-])c1cnc2ccc3ccccc3c2c1`, 18.9% (active). For the compound `C/C(=N/O)c1ccc2ccc3ccccc3c2c1`, the inhibition was 1.01%.

The term inhibition denotes the relative decrease from the control value, in per cent.

For the origin of these results see PubChem BioAssay AID651602 (The Scripps Research Institute Molecular Screening Center, 2012).
